Measured values reported in the supplement of paper PMC6411743.
± gives the standard deviation of the averaged measurements. Of roughly 6,200 targets only a part is listed; those with the largest changes were picked by preference.

Experiments:
Experiment in all cases: NP40-soluble protein abundance relative to vehicle (solubility fold change) (ratio); higher = more soluble protein in presence of AMP-PNP
A0A024R216|Q9Y3E1 = A0A024R216|Q9Y3E1 (UniProt Q9Y3E1)
Method in brief: (§1)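 Jurkat crude lysate prepared with a Dounce homogeniser was treated at eight concentrations spanning 0.1 to 10 mM, 10 min at room temperature then 3 min at 37 °C. Solubilisation with 0.8% NP40 and benzonase and ultracentrifugation preceded TMT labelling of the supernatant for LC-MS/MS. Fold change against the detergent-processed vehicle was determined per replicate from vsn-normalised intensities, across three independent experiments.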

A0A024RAC6 = A0A024RAC6 (UniProt Q14241)
Sequence of A0A024RAC6 (Q14241 whole entry): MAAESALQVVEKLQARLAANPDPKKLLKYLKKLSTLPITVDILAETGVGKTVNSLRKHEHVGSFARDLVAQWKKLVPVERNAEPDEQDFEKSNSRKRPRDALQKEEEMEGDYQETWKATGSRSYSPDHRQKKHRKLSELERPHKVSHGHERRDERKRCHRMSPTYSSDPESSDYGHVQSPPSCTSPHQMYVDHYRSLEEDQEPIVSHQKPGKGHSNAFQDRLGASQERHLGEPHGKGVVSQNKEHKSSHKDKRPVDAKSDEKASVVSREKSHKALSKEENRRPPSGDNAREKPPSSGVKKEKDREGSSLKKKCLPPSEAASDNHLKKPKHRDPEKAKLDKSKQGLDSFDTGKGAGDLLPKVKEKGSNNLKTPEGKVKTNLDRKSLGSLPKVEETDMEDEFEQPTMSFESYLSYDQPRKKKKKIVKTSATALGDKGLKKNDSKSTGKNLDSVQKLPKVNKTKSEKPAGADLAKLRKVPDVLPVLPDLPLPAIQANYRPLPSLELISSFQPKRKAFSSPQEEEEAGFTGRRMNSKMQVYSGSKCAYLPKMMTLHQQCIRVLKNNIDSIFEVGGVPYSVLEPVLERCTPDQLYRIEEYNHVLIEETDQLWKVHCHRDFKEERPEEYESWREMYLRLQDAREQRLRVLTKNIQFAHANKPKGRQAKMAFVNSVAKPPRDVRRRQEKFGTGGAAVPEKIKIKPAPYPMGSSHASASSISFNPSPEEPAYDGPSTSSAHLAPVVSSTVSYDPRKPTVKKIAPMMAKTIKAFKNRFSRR
Method in brief: as §1

[1] = biological target: A0A075B738|P16284|P16284-6 (UniProt P16284)
Method in brief: as §1

A0A087WUL0|Q3LXA3 = biological target: T1, A0A087WUL0|Q3LXA3 (UniProt Q3LXA3)
T1 sequence (whole entry): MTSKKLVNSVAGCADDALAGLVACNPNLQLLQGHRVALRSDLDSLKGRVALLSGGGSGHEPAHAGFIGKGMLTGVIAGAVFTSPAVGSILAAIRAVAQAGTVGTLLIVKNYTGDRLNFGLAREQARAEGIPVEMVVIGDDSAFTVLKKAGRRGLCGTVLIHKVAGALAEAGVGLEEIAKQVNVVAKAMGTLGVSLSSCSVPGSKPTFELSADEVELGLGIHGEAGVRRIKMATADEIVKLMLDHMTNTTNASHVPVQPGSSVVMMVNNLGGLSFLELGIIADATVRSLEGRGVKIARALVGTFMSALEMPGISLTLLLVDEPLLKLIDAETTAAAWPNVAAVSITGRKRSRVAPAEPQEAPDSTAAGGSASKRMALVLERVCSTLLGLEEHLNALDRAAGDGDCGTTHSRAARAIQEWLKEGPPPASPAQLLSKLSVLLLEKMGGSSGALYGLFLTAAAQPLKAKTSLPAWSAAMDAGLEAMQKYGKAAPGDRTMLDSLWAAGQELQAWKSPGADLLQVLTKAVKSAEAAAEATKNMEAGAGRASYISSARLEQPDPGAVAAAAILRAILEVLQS
Method in brief: as §1

A0A087WUT6|O60841 = biological target: T2, A0A087WUT6|O60841 (UniProt O60841)
T2 sequence (whole entry): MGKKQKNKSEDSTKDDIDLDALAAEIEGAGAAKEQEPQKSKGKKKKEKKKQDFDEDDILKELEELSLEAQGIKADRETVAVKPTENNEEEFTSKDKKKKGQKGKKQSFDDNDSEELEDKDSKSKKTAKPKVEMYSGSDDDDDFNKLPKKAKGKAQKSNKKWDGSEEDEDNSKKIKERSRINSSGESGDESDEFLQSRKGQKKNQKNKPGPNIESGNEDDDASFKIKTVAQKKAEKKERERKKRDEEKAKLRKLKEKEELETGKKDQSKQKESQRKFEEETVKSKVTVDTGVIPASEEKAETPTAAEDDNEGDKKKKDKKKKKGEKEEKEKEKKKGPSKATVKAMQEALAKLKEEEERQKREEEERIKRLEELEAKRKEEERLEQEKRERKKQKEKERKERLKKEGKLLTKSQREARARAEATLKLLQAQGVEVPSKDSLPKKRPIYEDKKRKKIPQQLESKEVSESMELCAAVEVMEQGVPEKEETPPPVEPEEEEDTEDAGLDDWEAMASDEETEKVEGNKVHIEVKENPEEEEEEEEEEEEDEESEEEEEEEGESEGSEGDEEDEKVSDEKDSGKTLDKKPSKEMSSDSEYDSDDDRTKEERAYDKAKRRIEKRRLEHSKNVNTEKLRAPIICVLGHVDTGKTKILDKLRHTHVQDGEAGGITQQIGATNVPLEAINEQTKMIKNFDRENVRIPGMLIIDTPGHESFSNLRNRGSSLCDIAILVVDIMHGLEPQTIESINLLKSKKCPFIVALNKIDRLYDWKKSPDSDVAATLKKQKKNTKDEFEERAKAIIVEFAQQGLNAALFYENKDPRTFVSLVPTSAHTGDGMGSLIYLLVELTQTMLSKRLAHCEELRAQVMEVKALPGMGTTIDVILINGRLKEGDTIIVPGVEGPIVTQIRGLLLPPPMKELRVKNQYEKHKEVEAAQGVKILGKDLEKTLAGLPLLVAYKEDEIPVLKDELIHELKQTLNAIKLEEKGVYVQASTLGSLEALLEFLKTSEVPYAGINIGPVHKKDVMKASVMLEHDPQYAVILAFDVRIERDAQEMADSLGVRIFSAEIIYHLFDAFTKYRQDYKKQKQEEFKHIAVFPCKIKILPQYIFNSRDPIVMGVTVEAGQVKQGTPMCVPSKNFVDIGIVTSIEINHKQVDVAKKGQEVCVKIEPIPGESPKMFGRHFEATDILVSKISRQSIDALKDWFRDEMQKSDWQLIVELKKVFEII
Method in brief: as §1

Sequence of A0A024R216|Q9Y3E1 (Q9Y3E1 whole entry, one chain of several): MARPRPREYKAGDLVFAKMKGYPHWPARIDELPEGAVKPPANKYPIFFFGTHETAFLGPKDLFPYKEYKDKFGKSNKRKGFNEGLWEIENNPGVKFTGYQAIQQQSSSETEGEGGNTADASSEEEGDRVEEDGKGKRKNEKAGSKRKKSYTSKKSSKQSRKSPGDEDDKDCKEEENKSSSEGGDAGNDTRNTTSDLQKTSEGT

## Nc1ncnc2c1ncn2[C@@H]1O[C@H](COP(=O)(O)OP(=O)(O)NP(=O)(O)O)[C@@H](O)[C@H]1O [adenylyl imidodiphosphate]
A0A024R216|Q9Y3E1; concentration: 1mM
  NP40-soluble protein abundance: 1 ± 0.031
A0A024R216|Q9Y3E1; concentration: 2mM
  NP40-soluble protein abundance: 1.1 ± 0.17
A0A024R216|Q9Y3E1; concentration: 4mM
  NP40-soluble protein abundance: 1.05 ± 0.074
A0A024R216|Q9Y3E1; concentration: 6mM
  NP40-soluble protein abundance: 1.16 ± 0.074
A0A024R216|Q9Y3E1; concentration: 8mM
  NP40-soluble protein abundance: 1.11 ± 0.06
A0A024R216|Q9Y3E1; concentration: 10mM
  NP40-soluble protein abundance: 1.17 ± 0.14
A0A024RAC6; concentration: 1mM
  NP40-soluble protein abundance: 1.05 ± 0.014
A0A024RAC6; concentration: 2mM
  NP40-soluble protein abundance: 1.13 ± 0.076
A0A024RAC6; concentration: 4mM
  NP40-soluble protein abundance: 1.06 ± 0.029
A0A024RAC6; concentration: 6mM
  NP40-soluble protein abundance: 1.08 ± 0.044
A0A024RAC6; concentration: 8mM
  NP40-soluble protein abundance: 1.06 ± 0.022
A0A024RAC6; concentration: 10mM
  NP40-soluble protein abundance: 1.09 ± 0.019
[1]; concentration: 1mM
  NP40-soluble protein abundance: 1.02 ± 0.027
[1]; concentration: 2mM
  NP40-soluble protein abundance: 1.08 ± 0.095
[1]; concentration: 4mM
  NP40-soluble protein abundance: 1.01 ± 0.033
[1]; concentration: 6mM
  NP40-soluble protein abundance: 0.995 ± 0.011
[1]; concentration: 8mM
  NP40-soluble protein abundance: 0.98 ± 0.013
[1]; concentration: 10mM
  NP40-soluble protein abundance: 0.994 ± 0.032
A0A087WUL0|Q3LXA3; concentration: 1mM
  NP40-soluble protein abundance: 1.02 ± 0.024
A0A087WUL0|Q3LXA3; concentration: 2mM
  NP40-soluble protein abundance: 1.05 ± 0.05
A0A087WUL0|Q3LXA3; concentration: 4mM
  NP40-soluble protein abundance: 1.03 ± 0.054
A0A087WUL0|Q3LXA3; concentration: 6mM
  NP40-soluble protein abundance: 0.997 ± 0.01
A0A087WUL0|Q3LXA3; concentration: 8mM
  NP40-soluble protein abundance: 0.963 ± 0.027
A0A087WUL0|Q3LXA3; concentration: 10mM
  NP40-soluble protein abundance: 1.02 ± 0.036
A0A087WUT6|O60841; concentration: 1mM
  NP40-soluble protein abundance: 1.05 ± 0.012
A0A087WUT6|O60841; concentration: 2mM
  NP40-soluble protein abundance: 1.02 ± 0.018
A0A087WUT6|O60841; concentration: 4mM
  NP40-soluble protein abundance: 1.02 ± 0.017
